Where “and” joins values, the source holds several entries; their conditions need not be identical. Equal values may be shown once. Compounds without any hit were thinned out: in the full panel of roughly 83,000, 20% have a hit.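 Cell lines were cultured in 96-well plates, exposed to a single compound concentration, and assessed for percent growth 48 hours later.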 Values without a mark were called inactive. Calls of active or inactive are those of the source. How the source made its calls: active means growth percent below 10; inactive means the rest.
System: MDA-MB-468 breast
Assay: NCI-60 one-dose screen, 48 h (100 = growth as untreated, 0 = no growth, -100 = all killed)
Conditions: 10 µM unless noted

Q: For `COc1ccc(S(=O)(=O)N(C(C)=O)c2ccccc2/C=C/c2cc[n+]([O-])cc2)cc1`, which growth is on record?
A: 10.8%

Q: `O=C1OC(c2ccc(-c3ccccc3)cc2)=C/C1=C/c1c2ccccc2cc2ccccc12` was tested. Which growth did it give?
A: 90.2%

Q: Which growth does the source give for `COC(=O)c1cc(C(=O)OC)cc([N+](=O)[O-])c1` here?
A: 107%

Q: For `CCOC(=O)c1sc(N)nc1-c1ccccc1`, which growth is on record?
A: 97.4%

Q: `CC(O)CNC(Cc1ccccc1)c1ccc2c(c1)OCO2` (stereo not drawn) was tested. Which growth did it give?
A: 101%

Q: `OCC1OC(n2cnc3c(Cl)ncnc32)CC1O` (stereo not drawn) was tested. Which growth did it give?
A: 91.9%

Q: `C=C1C(=O)O[C@H]2[C@H]1CC/C(COC(=O)c1ccccc1)=C\CC[C@@]1(C)O[C@@H]21` was tested. Which growth did it give?
A: -28.7% (active)

Q: Which growth does the source give for `CC(=O)C1=C(C)NC(NNC(N)=S)=NC1c1ccccc1` (stereo not drawn) here?
A: 100%

Q: Which growth does the source give for `C=C1C(=O)O[C@H]2[C@H]1CC/C(COC(=O)CCC(=O)OC/C1=C/CC[C@@]3(C)O[C@H]3[C@H]3OC(=O)C(=C)[C@@H]3CC1)=C\CC[C@@]1(C)O[C@@H]21` here?
A: -39% (active)

Q: For `C=C(CNCCc1ccc(O)cc1)[C@@H]1CC[C@]2(CO)CC[C@]3(C)[C@H](CC[C@@H]4[C@@]5(C)CCC(=O)C(C)(C)[C@@H]5CC[C@]43C)[C@@H]12`, which growth is on record?
A: 8.97% (active)

Q: For `C/C(=N/Nc1nc2ccccc2n1C)c1ccccn1`, which growth is on record?
A: -41.9% (active)

Q: For `CC(CC(=O)c1ccccc1)c1ccccc1` (stereo not drawn), which growth is on record?
A: 96.5%

Q: How did the growth turn out when `CC(C)(C)c1[nH]nc2c1C(c1cc3ccccc3[nH]c1=O)Nc1cc(C(=O)Nc3ccc(Cl)cc3)ccc1N2` (stereo not drawn) was run?
A: -15.9% (active)

Q: For `CCOC(=O)c1c(Nc2ccccc2)nn2c(N)c(C#N)c(-c3ccc(F)cc3)nc12`, which growth is on record?
A: 82.5%

Q: For `COc1ccc2c(c1)C(C)Cc1c(N(C)C)ncnc1N2C` (stereo not drawn), which growth is on record?
A: 29.9%

Q: For `CC(C)(C)OC(=O)N[C@@H](Cc1ccccc1)C(=O)N(Cc1ccccc1)C1(C(=O)NCc2ccccc2)CCN(Cc2ccccc2)CC1`, which growth is on record?
A: 7.09% (active)

Q: For `CN(C)c1ccc(C(=O)OCCCCCCl)cc1`, which growth is on record?
A: 95.3%

Q: How did the growth turn out when `COc1ccc(C(=O)/C(=N/Nc2ccccc2)c2ccc(OC)cc2)cc1` was run?
A: 106%

Q: With `C#CC(=O)/C=C/CCCCCCC#CC(=O)CCC(=O)C#CCCCCCC/C=C/C(=O)C#C` as the compound, how does the growth read?
A: -10% (active)

Q: With `Cc1cn(-c2cc(NC(=O)c3cncc(C#Cc4c(N)ncc5ccc(F)cc45)c3)cc(C(F)(F)F)c2)cn1` as the compound, how does the growth read?
A: 50.8%

Q: For `CC1(/C=N/NC(N)=S)NC(=O)NC1=O` (stereo not drawn), which growth is on record?
A: 102%

Q: For `O=C(CCl)c1ccc2c(c1)CCCC2`, which growth is on record?
A: 116%

Q: For `COc1ccc(NC(=O)/C(=C/N2C(=O)/C(=C/c3ccc(OC)c(OC)c3)NC2=S)C(C)=O)cc1`, which growth is on record?
A: 40.1%

Q: For `O=C1c2ccccc2C(=O)c2c(NCCN=Cc3ccccc3O)cccc21`, which growth is on record?
A: 43.8%

Q: With `O=C1/C(=C\c2cccc(OCCCCCOc3ccc(Cl)cc3)c2)N=C2SCCCN12` as the compound, how does the growth read?
A: 9.3% (active)

Q: For `NC1CCC(Nc2nc(NCc3ccc(-c4ccccc4O)nc3)c3ncn(C4CCCC4)c3n2)CC1` (stereo not drawn), which growth is on record?
A: -73.7% (active)

Q: For `COc1cccc(/C=C2/C(=O)N(Cc3ccco3)SC2=S)c1OC`, which growth is on record?
A: 76%

Q: How did the growth turn out when `O=C1C(Nc2ccccn2)=C(I)C(=O)c2ncccc21` was run?
A: -70.1% (active)

Q: How did the growth turn out when `COc1cc2c(c(OC)c1OC)CCC(c1cccc(C(=O)Nc3cccc(Cl)c3)c1)O2` (stereo not drawn) was run?
A: 77.4%

Q: `O=C1N=c2ccccc2=C1c1sc(=S)n(C2CC(=O)N(c3ccc(Cl)cc3)C2=O)c1O` (stereo not drawn) was tested. Which growth did it give?
A: 95.2%

Q: `COc1ccc(-c2nc(SCC(C)C)nc(N/N=C(/C)c3ccc(OC)c(OC)c3)c2C#N)cc1` was tested. Which growth did it give?
A: 91.5%

Q: How did the growth turn out when `O=C1C=C(Cl)C(=O)c2ccccc21` was run?
A: -6.29% (active)

Q: `O=C(Nc1ccc(C2=NCCCN2)cc1)c1ccc(C(=O)Nc2ccc(C3=NCCCN3)cc2)nc1` was tested. Which growth did it give?
A: 102%

Q: Which growth does the source give for `CC1(C)CC[C@]2(C(=O)Nc3ccccn3)CC[C@]3(C)C(=CC[C@@H]4[C@@]5(C)C/C(=C/c6cccnc6)C(=O)C(C)(C)[C@@H]5CC[C@]43C)[C@H]2C1` here?
A: 17.2%

Q: With `C=C1CC[C@H](C(C)C)[C@@H]2[C@H]1[C@H]1CC(=C)[C@@H](O)CC[C@@](C)(O)[C@@H]2O1` as the compound, how does the growth read?
A: 89%

Q: Which growth does the source give for `Cn1cc(-c2csc(-c3ccc(Cl)cc3)n2)c2cccnc21` here?
A: -69.1% [100 µM] (active)

Q: With `Nc1c(C(=O)Nc2ccccc2F)sc2nc3c(cc12)CCCC3` as the compound, how does the growth read?
A: 26.4%

Q: `C/C(=N\NC(=O)c1ccccc1O)c1cccc(/C(C)=N/NC(=O)c2ccccc2O)n1` was tested. Which growth did it give?
A: 23.9%

Q: Which growth does the source give for `CNC(=O)CN1CCC(Oc2cc3c(Nc4cccc(Cl)c4F)ncnc3cc2OC)CC1` here?
A: -22.9% (active)

Q: With `O=C(Nc1cccc(C2=NCCN2)c1)c1cccc(C(=O)Nc2cccc(C3=NCCN3)c2)c1` as the compound, how does the growth read?
A: 90.8%

Q: With `CCCCCCCC/C=C\CCCCCCCCOc1ccccc1CC(=O)NCC[N+]1(C)CCCCC1` as the compound, how does the growth read?
A: -9.98% (active)

Q: Which growth does the source give for `Cc1ccc(C)c2c1C(=O)OC2=O` here?
A: 110%

Q: How did the growth turn out when `Cc1ccc(-c2nc([P+](c3ccccc3)(c3ccccc3)c3ccccc3)c(S(=O)(=O)c3ccc(C)cc3)o2)cc1` was run?
A: -21.5% (active)

Q: For `COc1cccc(C2CC(=O)Nc3cc4c(cc32)CCC4)c1OC` (stereo not drawn), which growth is on record?
A: -2.82% (active)

Q: `Cc1cc2cn3c4ccc(O)cc4[nH]c(=O)c3c2cc1C` was tested. Which growth did it give?
A: -28.2% (active)

Q: How did the growth turn out when `CS(=O)(=O)Nc1cc(-c2ccc3ncnc(Nc4cccc(Cl)c4F)c3c2)cnc1Cl` was run?
A: -18.4% (active)

Q: Which growth does the source give for `CCOC(=O)c1cn2ncnc(Oc3ccc(NC(=O)NCCN4CCN(C)CC4)c(Cl)c3)c2c1C` here?
A: 45.4%

Q: For `COc1cc(Cl)cc(-c2nn(C(=O)NCCN3CCOCC3)cc2-c2ccncc2)c1`, which growth is on record?
A: 27.6%

Q: Which growth does the source give for `COc1ccc2cc(-c3ccc(NC(C)=O)c(=O)o3)ccc2c1` here?
A: 106%

Q: How did the growth turn out when `COc1ccc(/C(=C\c2ccc3c(c2)OCO3)C(=O)Nc2nc3ccc(F)cc3s2)cc1OC` was run?
A: 115%

Q: Which growth does the source give for `CC1(O)CC(c2nc(-c3ccc4ccc(-c5ccccc5)nc4c3)c3c(N)nccn23)C1` (stereo not drawn) here?
A: 25%

Q: For `N#CSc1cc(S(N)(=O)=O)ccc1N`, which growth is on record?
A: 105%

Q: `C/C(=C(/c1ccccc1)c1ccc(N2C(=O)c3cccc4c(NCc5ccccc5)ccc(c34)C2=O)cc1)c1ccccc1` was tested. Which growth did it give?
A: 116%

Q: With `CCCc1cc2c(=O)c(C(=O)OC)c[nH]c2cc1N(CC)CC` as the compound, how does the growth read?
A: 119%

Q: `O=c1c2c(c3ccccc3n1-c1ccccc1)NC(=S)NC2c1ccc(Cl)cc1` (stereo not drawn) was tested. Which growth did it give?
A: 115%

Q: With `CS(=O)(=O)c1c(Nc2ccccc2)n[nH]c1N` as the compound, how does the growth read?
A: 110%

Q: For `COc1ncc(-c2ccc3nc(N)n(-c4ccccc4C(F)(F)F)c(=O)c3c2)cc1S(=O)(=O)Nc1ccc(F)cc1F`, which growth is on record?
A: -37.3% (active)

Q: With `Cc1ccc(S(=O)(=O)NC(CCC(=O)Nc2ccc(Cl)cc2)C(=O)Nc2ccc(Cl)cc2)cc1` (stereo not drawn) as the compound, how does the growth read?
A: 29%

Q: With `O=C(Nc1ccc([N+](=O)[O-])cc1Cl)c1cc(Cl)ccc1O` as the compound, how does the growth read?
A: -21.5% (active) and -24.3% (active)

Q: How did the growth turn out when `COc1ccc(/C(C)=C(\c2ccc(OCCN3CCOCC3)cc2)c2ccc(OC(=O)C3CCCCC3)cc2)cc1` was run?
A: 116%

Q: For `CCN(CC)CCOc1ccccc1C`, which growth is on record?
A: 118%

Q: For `COc1ccccc1-n1cc(C#N)c(N)c1C(=O)c1ccc(Br)cc1`, which growth is on record?
A: 31.3%

Q: For `c1nc(SC2=NCCN2)c2[nH]cnc2n1`, which growth is on record?
A: 14.7%

Q: Which growth does the source give for `Brc1ccc(SSc2ccc(Br)cc2)cc1` here?
A: 87%

Q: For `COc1cccc(COC(=O)Nc2ccccc2)c1OC`, which growth is on record?
A: 93.3%

Q: For `Clc1ccc2oc3c(NCCCN4CCOCC4)c4ccccc4nc3c2c1`, which growth is on record?
A: 5.24% (active)

Q: How did the growth turn out when `N#CC1CCc2c(c(-c3cn[nH]c3C(F)(F)F)nc3c(F)cc4[nH]ncc4c23)C1` (stereo not drawn) was run?
A: -6.53% (active)

Q: How did the growth turn out when `O=S(=O)(Nc1cc(Br)c(O)c2ccccc12)c1ccc(F)cc1` was run?
A: -48.5% (active)

Q: For `Cc1cccc2nc3c(n12)C(=O)C(=O)c1ccccc1-3`, which growth is on record?
A: 79.9%

Q: For `C/C(=C\C(=O)c1ccc(Cl)cc1)c1ccc(Cl)cc1`, which growth is on record?
A: 5.65% (active)

Q: For `CCCCN1C(=O)/C(=c2\sc3n(c2=O)C2C(NN=3)N(CC)C(=O)N2CC)c2cccc(C)c21` (stereo not drawn), which growth is on record?
A: 12.4%

Q: For `CCCCCCCCCCCCNC(=O)[C@H]1CSC(c2cc3ccccc3s2)N1` (stereo partly drawn), which growth is on record?
A: -57.9% (active)

Q: `O=C(NCCNc1nccc(Nc2ccc(S(=O)(=O)Nc3ccccn3)cc2)n1)c1cccc([N+](=O)[O-])c1` was tested. Which growth did it give?
A: 105%

Q: With `Cc1ccc(C(=O)NCCCNc2nccc(-n3ccc4cccnc43)n2)cc1` as the compound, how does the growth read?
A: 95.6%

Q: How did the growth turn out when `CCOc1ccc(/C=C/C(=O)c2ccccc2)cc1` was run?
A: 68.2%

Q: How did the growth turn out when `CC(=O)OC[C@]12CC[C@@H](C(=O)CBr)[C@@H]1[C@H]1CC[C@@H]3[C@@]4(C)CC[C@H](OC(C)=O)C(C)(C)[C@@H]4CC[C@@]3(C)[C@]1(C)CC2` was run?
A: 108%

Q: `COc1ccc(S(=O)(=O)NCCNc2nccc(-c3c(-c4ccccc4)nc4sccn34)n2)cc1` was tested. Which growth did it give?
A: 36.7%

Q: Which growth does the source give for `C=CCc1c(O)c(C(=O)/C=C/c2ccccc2)c(OC)c2ccoc12` here?
A: 6.58% (active)

Q: For `NC(=NCc1ccccc1)C(N=Nc1ccccc1)C(=O)NCc1ccccc1` (stereo not drawn), which growth is on record?
A: 55.3%

Q: For `COc1cc(C2CC(c3cc(OC)c(OCCCOc4ccc(-n5c(/C=C/c6ccccc6)nc6ccccc6c5=O)cc4)c(OC)c3)=NO2)cc(OC)c1OC` (stereo not drawn), which growth is on record?
A: 104%

Q: How did the growth turn out when `Oc1c(I)cc(-c2nc3ccccc3s2)cc1CN(Cc1ccccn1)Cc1ccccn1` was run?
A: -11.4% (active)

Q: For `Oc1c(Cl)cc(Cl)c2ccc(Cn3cc(-c4cccc(C(F)(F)F)c4)nn3)nc12`, which growth is on record?
A: 56.4%

Q: Which growth does the source give for `COc1cc(OC)c(C(=O)/C=C/c2cccc(OC(C)=O)c2)cc1CC=C(C)C` here?
A: 58.3%

— PubChem BioAssay (NCI)
